# This is a sample that favours compounds with a hit; in the whole collection about 6.8% have one here.
# NADH enzymes = inhibitors of enzymes used to reach an NAD/NADH endpoint; coupled PK/LDH NADH assays, four targets; IC50, µM (highest dose often 10 µM), inactives show at the top dose inhibition; 65,000 compounds, 0.02% hits; AID 774;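 active means single-dose screening hits from any of four coupled enzyme assays that gave an IC50 when retested across doses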;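 further: the DPM-DC format reads NADH fluorescence rather than 340 nm absorbance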
# Autofluor 339 = intrinsic fluorescence of library compounds, ex339/em460 – biochemical, MLSMR library, data from DPM-DC assay, artefact control, profiling panel | compound autofluorescence, ex339/em460 nm, NADH buffer; stronger effect = higher value; 1 = no-compound wells, NADH background | fluorescence fold increase at 10 µM | 65,000 compounds, 5.5% hits;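 active means at 10 µM, mean starting fluorescence two-fold or more over control wells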;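 further: signal is the first read of a kinetic run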
# A340 absorber = compound absorbs light at 340 nm; compound absorbance at 340 nm, fold over control; fold change at 10 µM; 65,000 tested, under 10 active;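 active means at 10 µM dose, initial 340 nm absorbance at least 2 fold that of control wells; inactive means change under 2 fold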;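 further: initial absorbance extrapolated from kinetic A340 decline of NADH oxidation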
# DPM-DC inhibit = inhibitors of Streptococcus pneumoniae diphosphomevalonate decarboxylase | purified DPM-DC, PK/LDH coupled NADH fluorescence | calls only at 10 µM | 65,000 compounds, 0.49% hits | AID 556;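 active means the 320 compounds with the highest percent inhibition in the single-dose primary screen, excluding strongly autofluorescent ones, cut at about 32% in these data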;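 further: kinetic rate of NADH fluorescence loss reporting ADP formed by the decarboxylase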
# PMK inhibit = S. pneumoniae PMK inhibition; purified PMK, PK/LDH-coupled NADH absorbance 340 nm; inhibition, % at 10 µM; 65,000 compounds, 0.49% hits;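 active means top-ranked compounds by inhibition in the single 10 µM screen, taking a fixed number of the strongest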;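 further: 0% = full reaction with DMSO carrier and 100% = background rate without enzyme reaction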
# MK inhibit = S. pneumoniae mevalonate kinase inhibition; purified MK, PK/LDH-coupled NADH absorbance 340 nm; 65,000 compounds, 0.48% hits; inhibition, % at 10 µM;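 active means ranked among the strongest by inhibition in the single 10 µM screen, a fixed top-ranked set picked for dose follow-up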
# An asterisk follows results filed as active; i = inactive; nt = not tested or not shown; + = active, no number.
SMILES,NADH enzymes,Autofluor 339,A340 absorber,DPM-DC inhibit,PMK inhibit,MK inhibit
c1cc(-c2nnc(-c3ccncc3)o2)ccn1,2.0%,1.07,1.03,i,0.0,7.0
Cc1nnc(C)c2c(C)n(C(C)c3ccccc3)c(C)c12 (centres undefined),3.0%,2.11*,1.05,i,0.0,6.0
CCN(CC)CCCN(Cc1cc2cc3c(cc2[nH]c1=O)OCO3)C(=O)Nc1ccccc1OC,15.0%,2.76*,1.18,+,5.0,7.0
COc1ccccc1Nc1nc(C2(C)CCC(=O)O2)cs1 (centres undefined),5.0%,1.09,1.01,i,7.0,9.0
O=c1[nH]c2ccccc2nc1-c1cccs1,6.0%,4.89*,1.05,nt,11.0,0.0
CCOC(=O)CSc1nc(-c2ccc(OC)cc2)ns1,5.0%,1.1,1,i,13.0,3.0
Nc1nnc(Cc2ccc(Cl)c(Cl)c2)s1,1.0%,1.07,1.02,i,0.0,2.0
CCOC(=O)C1CCN(C(=O)Nc2ccccc2Cl)CC1,3.0%,1.09,1.05,i,0.0,8.0
NC(=O)c1ccccc1NC(=O)CS(=O)(=O)Cc1ccccc1,4.0%,1.05,1.01,i,8.0,4.0
COc1ccc(-n2nc3c(c2NC(=O)c2cc4ccccc4oc2=O)CS(=O)(=O)C3)cc1,7.0%,1.02,1.05,i,19.0,3.0
Cn1c(=O)c2c(nc(CN3CCc4ccccc4C3)n2CC(=O)c2ccccc2)n(C)c1=O,4.0%,1.1,0.99,i,5.0,7.0
COCCCn1c2nc3ccccc3nc2c2c(=O)n(Cc3ccc(Cl)cc3)cnc21,10.0%,3.77*,1.08,nt,8.0,11.0
O=c1c2cc(N3CCOCC3)ccc2[nH]c(=S)n1CC1CCCO1 (centres undefined),19.0%,3.95*,1.06,i,18.0,13.0
COc1ccc2[nH]cc(C(=O)CN3CCC(C)CC3)c2c1,3.0%,1.12,1.01,i,0.0,8.0
CC(=O)COc1cc(C)cc2oc(=O)c(C)c(C)c12,10.0%,3.88*,1.05,nt,9.0,10.0
CN(C)c1ccc(-c2nnn(CC(=O)Nc3ccccc3N3CCOCC3)n2)cc1,4.0%,1.31,1.04,i,7.0,3.0
CN(C)S(=O)(=O)Nc1ccc(NS(=O)(=O)N(C)C)c(S(=O)(=O)c2ccccc2)c1,8.0%,1.05,1.04,i,14.0,9.0
COC(=O)CCn1nnc(-c2ccc(C(C)C)cc2)n1,7.0%,2.95*,1,i,8.0,1.0
CCN1CC=C2C(C#N)=C(N)C(C#N)(C#N)C(CCc3ccccc3)C2C1 (centres undefined),7.0%,5.1*,1.05,nt,6.0,8.0
Cc1ccc(-c2nc(-c3cccnc3)no2)cc1,7.0%,1.12,1.04,i,3.0,6.0
N#Cc1c2c(c(N3CCN(c4ccccn4)CC3)n3c1nc1ccccc13)CCC2,2.0%,1.19,1.04,i,0.0,5.0
Clc1ccccc1-c1nnc2sc(-c3ccc4c(c3)OCO4)nn12,17.0%,2.59*,1.04,i,11.0,20.0
COc1ccccc1-c1cc(C(=O)Nc2cccnc2)no1,3.0%,1.06,1,i,8.0,1.0
CCCOc1ccc(C(=O)N2CCCC2)cc1OC,4.0%,1.05,1.06,i,5.0,6.0
CCOC(=O)C1CCCN(Cc2ccc(OC)cc2OC)C1 (centres undefined),16.0%,1.13,1.07,i,0.0,49.0*
SMILES,NADH enzymes,Autofluor 339,A340 absorber,DPM-DC inhibit,PMK inhibit,MK inhibit
Cc1csc2ncc(C(=O)NCc3ccccc3Cl)c(=O)n12,4.0%,2.14*,1.19,nt,1.0,6.0
Cc1ccc(C)c(OCCOCCN2CCOCC2)c1,0.0%,1.09,1.03,i,0.0,1.0
Cc1ccc(C2C(C#N)=C(N)Oc3c2sc2ccccc32)o1 (centres undefined),12.0%,1.59,1.03,i,5.0,18.0
Cc1cccc(NC(=O)C2CCN(c3nccc(C)n3)CC2)c1,6.0%,1.48,1.06,i,8.0,0.0
O=C1CCCC2=C1C(c1ccncc1)c1c(nc(SCc3ccccc3Cl)[nH]c1=O)N2 (centres undefined),11.0%,2.14*,1,i,6.0,9.0
O=c1cc(C(F)F)oc2c1ccc1ccccc12,1.0%,2.46*,1,nt,0.0,7.0
O=C(c1ccco1)N1CCN(Cc2cccc(F)c2)CC1,5.0%,1.14,1.01,i,7.0,8.0
Cc1occc1C(=O)Nc1nnc(C(F)(F)F)s1,65.0%,1.24,1.1,+,74.0*,59.0*
O=C(c1ccco1)N1CCN(C(=O)c2cnn3c(C(F)(F)F)cc(-c4cccs4)nc23)CC1,6.0%,3.63*,1.1,nt,5.0,7.0
CN1C(=O)OC2(C)CCc3ccccc3C12C (centres undefined),10.0%,1.07,1,i,31.0*,0.0
CCOC(=O)C1=C(C)Nc2nc(SC)nn2C1c1ccc(C(=O)OC)cc1 (centres undefined),3.0%,1.16,1,i,6.0,2.0
N#C/C(=C\C1CC=CCC1)c1nc2ccccc2[nH]1 (centres undefined),20.0%,1.41,0.99,+,1.0,1.0
COc1ccc(F)cc1CN1CCN(c2cc(C)nc3c4c(C)cc(C)nc4nn23)CC1,4.0%,3.87*,1.05,nt,6.0,1.0
COc1ccc(-c2c(C)oc3c(CN4CCCCC4C)c(O)ccc3c2=O)cc1OC (centres undefined),5.0%,2.21*,1.11,nt,7.0,2.0
COc1ccccc1-c1cc(C(=O)Nc2ccccc2SC)no1,15.0%,2.84*,1.03,i,11.0,5.0
COc1ccc(C(=O)Nc2ccc(-c3ccc(C)o3)cc2)cc1S(=O)(=O)N1CCOCC1,4.0%,1.15,1,i,8.0,5.0
CCN1CCN(c2cc(C)c3cc(NC(=O)c4ccc5c(c4)OCO5)ccc3n2)CC1,3.0%,1.11,1.14,i,3.0,4.0
c1csc(-c2cnc3ccccc3n2)c1,5.0%,3.64*,1.04,nt,7.0,2.0
CCOc1ccc(C(=O)Nc2ccc(NC(=O)c3ccco3)c(Cl)c2)cc1Br,4.0%,2.95*,1.11,i,11.0,0.0
Cc1nc2c(-c3ccccc3)c(C)nn2c(C)c1CCC(=O)N1CCOCC1,5.0%,1.18,1.08,i,8.0,6.0
CCCOc1ccc(/C(O)=C2/C(=O)C(=O)N(CCN(C)C)C2c2ccncc2)cc1 (centres undefined),9.0%,1.07,1.14,i,26.0,1.0
CC(Oc1ccc(Cl)cc1Cl)C(=O)Nc1ncccn1 (centres undefined),2.0%,1.05,1,i,4.0,8.0
Cc1ccc(S(=O)(=O)N2CCN(Cc3ccccc3C(F)(F)F)CC2)cc1,16.0%,1.04,1.08,i,5.0,44.0*
COCc1cc(C)nc2sc(C(=O)Nc3nccs3)c(N)c12,1.0%,2.2*,1.14,nt,0.0,2.0
